According to PubChem BioAssay (NCATS):
Values joined by “and” are separate entries in the source; they are usually repeats but may differ in a detail not shown here. Equal entries are not always repeated. Inconclusive results are not listed. Active and inactive are the calls of the source. Unless noted, the call rests on the fitted dose curve; in most records, active means well fitted curve in the direction sought with a large enough effect; inconclusive means small, poorly fitted or top-dose-only effect, or another doubt; inactive means no such curve, though single readings can be large; an effect the other way counts as inactive or inconclusive.

Columns and labels:
[1] = Cytometric Cell-Based qHTS for Inhibitors of the mTORC1 Signaling Pathway in MEF (Tsc2-/-, p53-/-) Cells (AID 2660); details: mTORC1 pathway cytometry; series mostly up to 38.3 µM;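 further: Tsc2 and p53 null MEFs carrying empty vector with compound for 24 h; percent of cells above a phospho-rpS6 to PI ratio cutoff in each well; plate controls were DMSO for no effect and rapamycin for full effect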
Procedure, shortened: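 Percent of cells positive for normalized phospho-S6 staining is reported, with the cutoff set from rapamycin (7.5 nM) versus DMSO wells. Tsc2-/-, p53-/- MEFs received compound for 24 hrs.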

[2] = High Content Imaging Cell-Based qHTS for Inhibitors of the mTORC1 Signaling Pathway in MEF Cells (AID 2667); details: series mostly up to 38.3 µM;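 further: Tsc2-/- p53-/- MEFs stably re-expressing wild-type Tsc2 exposed 24 h; plate controls were DMSO wells for no effect and rapamycin control wells for full effect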
Procedure, shortened: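 Read-out is the share of phospho-rpS6-positive cells per well, from Hoechst-normalized Alexa-488 Ser235/236 staining imaged on IN Cell. Cells: WT Tsc2-expressing Tsc2-/-, p53-/- MEFs exposed to compound for 24 hrs.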

[3] = Cytometry Cell-Based qHTS for Inhibitors of the mTORC1 Signaling Pathway in MEF cells (AID 2668); details: mTORC1 pathway readout; series mostly up to 38.3 µM;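 further: Tsc2-/- p53-/- mouse embryonic fibroblasts stably re-expressing wild-type Tsc2; percent cells positive for phospho-rpS6 Ser235/236 relative to propidium iodide stain; plate controls were DMSO wells for no effect and 7.5 nM rapamycin control wells for full effect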
Procedure, shortened: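 Phospho-rpS6 (Ser235/236) immunofluorescence over PI signal, scored as % positive cells using thresholds from 7.5 nM rapamycin and DMSO wells, after 24 h compound exposure of WT-Tsc2-rescued Tsc2-/-, p53-/- MEFs. PI cell count recorded for viability.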

[4] = qHTS Assay for Lipid Storage Modulators (AID 1519; calls by dose curve; on activity change, negative = inhibition: on the % scale 0 is the no-effect control and ±100 the full control effect); details: Drosophila S3 cells, BODIPY lipid droplet/cell ratio, laser cytometry, cells loaded with oleic acid
Procedure, shortened: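 Cells seeded at 5,000 per well were treated with compounds over a concentration series and loaded with oleic acid (400 uM, as added). Lipid droplet fluorescence (488 nm excitation, 500-530 nm channel) was read by laser-scanning cytometry and normalized to 20 uM Triacsin C.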

[5] = qHTS Assay for Identification of Small Molecule Inducers of Hypoxia Response (AID 2120; active means well fitted curve in the direction sought with a large enough effect in the signal ratio, with a control signal flat, not every such curve was filed as active; the % refers to the signal ratio; further: 0% is about no effect); details: hypoxia response reporter cells, beta-lactamase ratio readout; series mostly up to 104 µM
Procedure, shortened: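 Read-out: CCF4 FRET emission ratio 460nm/530nm (excitation 405nm), converted to %Activity, with AC50 fitted across a compound titration. ME-180 cells carried an HRE-driven beta-lactamase reporter; compound exposure 17 h, 37 degrees C.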

[6] = biological target: DNA repair nuclease/redox regulator APEX1 (Homo sapiens) (UniProt P27695); test: qHTS Validation Assay for Inhibitors of the Human Apurinic/apyrimidinic Endonuclease 1 (APE1) (AID 1705;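 further: TAMRA fluorescence gain over two minutes as APE1 cuts a quenched THF abasic duplex; on the % scale 0 is the no-effect control and ±100 the full control effect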); details: purified APE1 endonuclease activity, fluorescence, titration; series mostly up to 57.1 µM
DNA repair nuclease/redox regulator APEX1 (Homo sapiens), sequence (P27695 whole entry, looked up): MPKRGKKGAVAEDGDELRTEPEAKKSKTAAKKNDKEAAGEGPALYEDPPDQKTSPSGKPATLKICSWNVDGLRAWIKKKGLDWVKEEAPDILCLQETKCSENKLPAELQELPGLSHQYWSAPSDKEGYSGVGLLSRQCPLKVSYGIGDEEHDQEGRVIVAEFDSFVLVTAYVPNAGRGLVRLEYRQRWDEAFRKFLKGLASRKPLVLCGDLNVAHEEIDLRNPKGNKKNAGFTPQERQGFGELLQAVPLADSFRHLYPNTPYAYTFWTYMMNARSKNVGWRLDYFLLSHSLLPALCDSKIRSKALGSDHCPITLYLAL
Procedure, shortened: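 Activity read as rising fluorescence (598 nm emission, 525 nm excitation) from incision of a TAMRA/BHQ-2 duplex carrying a THF abasic site (50 nM). Compound and enzyme sat 15 min at RT before substrate start; signal change between first and third 60-s reads.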

[7] = Counterscreen for APE1 Inhibitors: Fluorescent Dye Displacement Validation Assay (AID 1707); details: fluorescent dye displacement from DNA; series mostly up to 57.1 µM;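 further: plate controls were ThO with dsDNA and no compound for no effect and ThO without dsDNA for full effect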
Procedure, shortened: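 Loss of Thiazole Orange fluorescence marks promiscuous DNA binders. The dye (250 nM) is mixed with 50 nM abasic-site dsDNA in pH7.5 Tris buffer containing MgCl2, then compounds are added and emission is read once.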

[8] = biological target: Endonuclease 4 (Escherichia coli (strain K12)) (UniProt P0A6C1); test: Counterscreen for APE1 Inhibitors: qHTS Validation Assay for Inhibitors of Endonuclease IV (AID 1708); further: on the % scale 0 is the no-effect control and ±100 the full control effect; details: E. coli endonuclease IV, DNA cleavage fluorescence; series mostly up to 57.1 µM
Procedure, shortened: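 Read-out: fluorescence rise (ex 525/em 598 nm) from incision of a TAMRA/BHQ-2 double-stranded THF abasic-site substrate (50 nM), measured kinetically; third-minus-first read difference gave reaction progress. Enzyme 2 nM.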

[9] = qHTS for differential inhibitors of proliferation of Plasmodium falciparum line 7G8 (AID 1815); details: Plasmodium falciparum 7G8 proliferation inhibition; series mostly up to 28.7 µM;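 further: parasite growth measured after three days of incubation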; further: potency means the concentration at half of the fitted maximal effect;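 on activity change, negative = inhibition: plate controls were vehicle wells for no effect and reference inhibitor wells for full effect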
[10] = qHTS for differential inhibitors of proliferation of Plasmodium falciparum line GB4 (AID 1816); details: Potency: Plasmodium falciparum GB4 proliferation inhibition; series mostly up to 28.7 µM;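 further: parasite growth measured after 72 h incubation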; further: potency means the concentration at half of the fitted maximal effect;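 on activity change, negative = inhibition: 0% = vehicle DMSO and -100% = reference inhibitor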
[11] = qHTS for differential inhibitors of proliferation of Plasmodium falciparum line 3D7 (AID 1876); further: potency means the concentration at half of the fitted maximal effect; details: P. falciparum 3D7 proliferation inhibition; series mostly up to 28.7 µM
[12] = qHTS for differential inhibitors of proliferation of Plasmodium falciparum line D10 (AID 1877); details: series mostly up to 28.7 µM;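 further: parasites grown with compound for 72 h before DNA staining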; further: potency means the concentration at half of the fitted maximal effect;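 on activity change, negative = inhibition: plate controls were vehicle wells for no effect and reference inhibitor wells for full effect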
[13] = qHTS for differential inhibitors of proliferation of Plasmodium falciparum line Dd2 (AID 1882); details: Potency: Plasmodium falciparum Dd2 proliferation inhibition; series mostly up to 28.7 µM; further: nearly all actives have a fitted effect of over 65% in size; further: potency means the concentration at half of the fitted maximal effect;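 on activity change, negative = inhibition: compound exposure of 72 h on infected erythrocytes; plate controls were DMSO vehicle for no effect and 0.29 µM artemisinin for full effect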
Procedure, shortened: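 RBC culture, 0.3% parasitemia / 2.5% Hct final; cpd added by pin tool in DMSO; 72 h, 37 C, 5% CO2; lysis buffer + SYBR Green I, o/n RT dark; FI 485/535; norm. to artemisinin 0.29 uM and DMSO.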

[14] = qHTS for differential inhibitors of proliferation of Plasmodium falciparum line W2 (AID 1883); details: Potency: Plasmodium falciparum W2 proliferation inhibition; series mostly up to 28.7 µM;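 further: parasites grown with compound for 72 h before lysis and staining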; further: potency means the concentration at half of the fitted maximal effect;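 on activity change, negative = inhibition: 0% = vehicle wells and -100% = control inhibitor wells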
[15] = qHTS for differential inhibitors of proliferation of Plasmodium falciparum line HB3 (AID 1886); details: Potency: Plasmodium falciparum HB3 proliferation inhibition; series mostly up to 28.7 µM;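 further: parasites grown with compound for 72 h before SYBR Green readout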; further: potency means the concentration at half of the fitted maximal effect;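 on activity change, negative = inhibition: plate controls were vehicle for no effect and reference inhibitor for full effect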
[16] = biological target: Ferritin light chain (Equus caballus) (UniProt P02791); test: qHTS Validation Assay for Identification of Novel General Anesthetics (AID 2323); details: horse apoferritin, anesthetic-site fluorescent probe displacement; series mostly up to 76.9 µM; further: on the % scale 0 is the no-effect control and ±100 the full control effect
Ferritin light chain (Equus caballus), sequence (P02791 2-175 limits assumed): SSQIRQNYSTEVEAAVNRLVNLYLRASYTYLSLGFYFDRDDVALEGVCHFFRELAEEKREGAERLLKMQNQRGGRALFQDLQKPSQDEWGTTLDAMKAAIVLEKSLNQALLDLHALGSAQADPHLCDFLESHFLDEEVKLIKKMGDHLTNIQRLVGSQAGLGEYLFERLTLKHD
Procedure, shortened: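 Competitive displacement of the profluorescent anesthetic 1-AMA (50% saturated, PBS) from 10 uM apoferritin, 10 min, room temperature. Activity is normalized 380/535 nm fluorescence; concentration-response fitted with a four-parameter Hill equation.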

[17] = Validation screen for small molecules that induce DNA re-replication in MCF 10A normal breast cells (AID 463097); details: MCF 10A cells, DNA re-replication phenotype imaging; series mostly up to 46.1 µM; further: nearly all actives have a fitted effect of over 60% in size; further: potency means the concentration at half of the fitted maximal effect
Procedure, shortened: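 Read-out is Hoechst total nuclear intensity by fluorescence scanning imager, flagging increased high-DNA-content nuclei. Compounds were incubated with MCF 10A cells for 48 hr (37 C, 5% CO2) before 40 min staining.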

[18] = biological target: ATP-dependent DNA helicase Q1 (Homo sapiens) (UniProt P46063); test: qHTS Validation Assay for Inhibitors of RecQ-Like Dna Helicase 1 (RECQ1) (AID 2353); details: recombinant RECQ1 helicase DNA unwinding assay; series mostly up to 25.6 µM;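 further: plate controls were DMSO vehicle for no effect and enzyme-free control for full effect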
ATP-dependent DNA helicase Q1 (Homo sapiens), sequence (P46063 whole entry, looked up): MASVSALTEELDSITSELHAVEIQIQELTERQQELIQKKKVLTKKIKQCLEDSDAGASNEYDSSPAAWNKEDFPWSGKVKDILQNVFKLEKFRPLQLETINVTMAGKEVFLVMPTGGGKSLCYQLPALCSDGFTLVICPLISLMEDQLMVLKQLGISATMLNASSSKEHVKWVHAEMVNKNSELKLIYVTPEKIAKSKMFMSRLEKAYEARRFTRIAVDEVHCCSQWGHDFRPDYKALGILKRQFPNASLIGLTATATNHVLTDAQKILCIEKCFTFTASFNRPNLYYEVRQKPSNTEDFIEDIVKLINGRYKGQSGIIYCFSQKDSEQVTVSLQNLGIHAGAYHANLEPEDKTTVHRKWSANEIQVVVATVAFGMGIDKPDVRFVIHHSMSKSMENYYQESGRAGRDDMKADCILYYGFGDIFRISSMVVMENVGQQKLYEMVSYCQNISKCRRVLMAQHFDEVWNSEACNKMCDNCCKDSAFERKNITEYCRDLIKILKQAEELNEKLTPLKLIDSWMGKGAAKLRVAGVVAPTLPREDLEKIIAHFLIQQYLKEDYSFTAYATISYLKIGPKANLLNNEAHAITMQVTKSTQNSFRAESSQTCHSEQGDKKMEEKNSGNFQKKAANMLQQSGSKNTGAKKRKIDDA
Procedure, shortened: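 RECQ1T1 50 nM; forked duplex (20 bp + 30-nt ss tails) 200 nM, ATP 2 mM final; pH 8.0, 2 mM MgCl2, 2.5 ug/ml poly(dI-dC); 15 min compound preincubation; discontinuous kinetic read over 2 h at RT.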

[19] = biological target: RecQ-like DNA helicase BLM (Homo sapiens) (UniProt P54132); test: qHTS Validation Assay for Inhibitors of Bloom's syndrome helicase (BLM) (AID 2364); details: BLM helicase DNA unwinding, fluorescence, in vitro; series mostly up to 57.1 µM; further: potency means the concentration at half of the fitted maximal effect;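 on activity change, negative = inhibition: plate controls were DMSO vehicle for no effect and enzyme-free control for full effect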
RecQ-like DNA helicase BLM (Homo sapiens), sequence (P54132 whole entry, looked up): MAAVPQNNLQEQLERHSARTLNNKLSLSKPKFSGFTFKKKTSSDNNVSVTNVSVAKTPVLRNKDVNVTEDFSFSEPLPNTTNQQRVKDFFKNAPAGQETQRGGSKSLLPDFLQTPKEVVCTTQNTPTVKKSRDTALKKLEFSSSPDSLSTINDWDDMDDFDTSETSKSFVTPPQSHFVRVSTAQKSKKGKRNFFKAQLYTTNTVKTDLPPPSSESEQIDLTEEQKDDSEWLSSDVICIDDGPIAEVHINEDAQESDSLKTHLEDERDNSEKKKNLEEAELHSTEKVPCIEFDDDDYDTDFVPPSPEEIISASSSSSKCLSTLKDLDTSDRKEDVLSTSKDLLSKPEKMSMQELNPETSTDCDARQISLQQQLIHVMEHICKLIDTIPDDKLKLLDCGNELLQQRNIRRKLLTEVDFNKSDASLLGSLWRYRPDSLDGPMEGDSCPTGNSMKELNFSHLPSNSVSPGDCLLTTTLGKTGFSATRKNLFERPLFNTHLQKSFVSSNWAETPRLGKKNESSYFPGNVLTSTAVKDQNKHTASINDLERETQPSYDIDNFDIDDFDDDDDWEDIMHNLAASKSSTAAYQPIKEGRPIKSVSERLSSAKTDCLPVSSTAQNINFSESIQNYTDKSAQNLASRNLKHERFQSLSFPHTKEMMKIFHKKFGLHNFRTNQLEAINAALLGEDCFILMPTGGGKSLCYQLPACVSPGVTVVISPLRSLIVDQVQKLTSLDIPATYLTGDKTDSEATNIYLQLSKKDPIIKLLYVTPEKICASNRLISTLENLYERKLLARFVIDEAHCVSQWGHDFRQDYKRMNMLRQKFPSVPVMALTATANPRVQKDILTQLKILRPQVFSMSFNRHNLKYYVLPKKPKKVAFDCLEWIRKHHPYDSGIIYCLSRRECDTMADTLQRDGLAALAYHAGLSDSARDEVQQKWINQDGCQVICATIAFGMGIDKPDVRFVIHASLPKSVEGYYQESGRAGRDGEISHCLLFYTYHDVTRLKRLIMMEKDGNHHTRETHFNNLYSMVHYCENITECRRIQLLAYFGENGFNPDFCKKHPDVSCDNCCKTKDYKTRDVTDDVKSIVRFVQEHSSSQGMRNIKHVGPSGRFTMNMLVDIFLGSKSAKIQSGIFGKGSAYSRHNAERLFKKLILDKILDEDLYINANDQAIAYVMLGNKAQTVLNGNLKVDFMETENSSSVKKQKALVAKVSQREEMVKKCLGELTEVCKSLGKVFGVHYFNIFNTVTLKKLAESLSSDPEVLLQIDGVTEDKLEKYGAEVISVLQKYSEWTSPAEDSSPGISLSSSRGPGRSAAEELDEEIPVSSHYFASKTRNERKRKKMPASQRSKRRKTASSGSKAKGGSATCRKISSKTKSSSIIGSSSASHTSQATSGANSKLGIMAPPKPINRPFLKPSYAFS
Procedure, shortened: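 50 nM BLM preincubated 15 min at room temperature with compound in pH 8.0 Tris buffer containing 2.5 ug/ml poly(dI-dC); started with 200 nM TAMRA/BHQ-2 forked duplex and 2 mM ATP (final). Unwinding read as TAMRA fluorescence increase, two reads 2 h apart.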

[20] = measured here: cell count channel max response
[21] = measured here: lipid channel max response

CC(=O)O[C@]1(C(C)=O)CC[C@H]2[C@@H]3C=C(Cl)C4=CC(=O)[C@@H]5C[C@@H]5[C@]4(C)[C@H]3CC[C@@]21C
inactive: outcome [1] | outcome [2] | Potency [3]

O=C(O)c1cc(O)c2c(c1)C(=O)c1cccc(O)c1C2=O
13.4%: max response [4, 20]
21.8%: max response [4, 21]
inactive: activity change, negative = inhibition ([4]; at 57.5 µM (top of the series)) 8.11% | outcome [5]

CC(=O)N[C@@H](CS)C(=O)O
inactive: outcome [6] | outcome [7] | outcome [8] | Potency [9] | Potency [10] | Potency [11] | Potency [12] | Potency [13] | Potency [14] | Potency [15] | outcome [16] | outcome [1] | outcome [2] | Potency [3] | Potency [17]

CC/C(=C(\c1ccccc1)c1ccc(OCCN(C)C)cc1)c1ccccc1
active: Potency [9] 8.91 µM | Potency [10] 12.6 µM | Potency [11] 11.2 µM | Potency [12] 11.2 µM | Potency [13] 11.2 µM | Potency [14] 7.94 µM | Potency [15] 11.2 µM | Potency [17] 17.8 µM
6.28%: max response [4, 20]
15.3%: max response [4, 21]
inactive: activity change, negative = inhibition ([4]; at 57.5 µM (top of the series)) 6.58% | outcome [6] | outcome [7] | outcome [16] | outcome [18]

COc1cccc(-c2cc(=O)c3ccccc3o2)c1N
15.5%: max response [4, 21]
inactive: activity change, negative = inhibition ([4]; at 57.5 µM (top of the series)) 1.98% | outcome [6] | outcome [7] | outcome [8] | Potency [13] | outcome [16] | outcome [18] | outcome [1] | outcome [2] | Potency [3]
active: Potency [14] 12.6 µM
13.8%: max response [4, 20]

O=c1cc(-c2ccc(O)cc2)oc2cc(O)cc(O)c12
active: Potency [9] 11.2 µM | Potency [10] 14.1 µM | Potency [11] 12.6 µM | Potency [14] 10 µM | Potency [15] 11.2 µM
inactive: activity change, negative = inhibition ([4]; at 57.5 µM (top of the series)) 5.85% and 0.858% and 6.23% | Potency [13] | outcome [18] | Potency [19] | outcome [1] | outcome [2] | Potency [3]
-3.26% and -4.54% and 14.7%: max response [4, 20]
4.46% and -2.56% and 22.7%: max response [4, 21]

C[N+](C)(C)CCCCCC[N+](C)(C)C
inactive: activity change, negative = inhibition ([4]; at 25.7 µM (top of the series)) -1.97% | activity change, negative = inhibition ([4]; at 57.5 µM (top of the series)) 11.8% and 0.867% and 2.49% | outcome [6] | outcome [7] | outcome [8] | Potency [9] | Potency [10] | Potency [11] | Potency [12] | Potency [13] | Potency [14] | Potency [15] | outcome [16] | outcome [18] | Potency [19] | outcome [1] | outcome [2] | Potency [3] | Potency [17]

C[N+](C)(C)CC(=O)O
inactive: outcome [1] | outcome [2] | Potency [3]

CC(C)NCC(O)COc1cccc2[nH]ccc12 (configuration not stated)
inactive: activity change, negative = inhibition ([4]; at 57.5 µM (top of the series)) 10.5% | outcome [6] | outcome [7] | outcome [16] | outcome [18] | outcome [1] | outcome [2] | Potency [3] | Potency [17]
13.4%: max response [4, 21]
-0.51%: max response [4, 20]

O=C(O)Cc1cccc2ccccc12
inactive: outcome [5]

CC1(C)CCC2=C(O1)c1ccccc1C(=O)C2=O
inactive: outcome [6] | outcome [7] | outcome [8] | outcome [18] | outcome [2]
active: Potency [9] 3.55 µM | Potency [10] 3.98 µM | Potency [11] 10 µM | Potency [12] 11.2 µM | Potency [13] 12.6 µM | Potency [14] 7.08 µM | Potency [15] 12.6 µM | Potency [19] 25.1 µM

CN(C)CCC(c1ccccc1)c1ccccn1 (configuration not stated)
23.2%: max response [4, 20]
inactive: activity change, negative = inhibition ([4]; at 57.5 µM (top of the series)) 5.69% | outcome [6] | outcome [7] | outcome [8] | Potency [11] | Potency [12] | Potency [15] | outcome [16] | outcome [18] | Potency [19] | outcome [1] | outcome [2] | Potency [3] | Potency [17]
active: Potency [10] 5.62 µM | Potency [14] 3.55 µM
33.1%: max response [4, 21]

O=C(NCCN1CCOCC1)c1ccc(Cl)cc1
inactive: outcome [1] | outcome [2] | Potency [3]
